Data on 61 compounds can be found in PubChem BioAssay AID1626 (SRMLSC, 2009).

The whole screen tested about 220,000 compounds, of which about 2,000 (0.91%) were called active. Roughly 2% stayed inconclusive and do not appear here. Rule as the data show it: inconclusive = inhibition above about 80% without an active follow-up result; inactive = below that; test concentration not stated here. A selection follows. Potency and affinity values are given separately.

The nature of this experiment: M. tuberculosis H37Rv growth inhibitors, H37Rv strain (AID 1626).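 Also: bacteria incubated seven days before Alamar blue readout; 0% = bacteria only wells and 100% = bacteria with antibiotic wells.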 Particulars: stronger effect = higher value, concentration not given here.
As a reminder, the inhibition is the drop in the measured response relative to a control, in per cent. As to `CC(Cn1cnc2ccccc21)C(=O)O` (stereo unspecified), the inhibition was -0.91% (inactive).

Turning to `Cc1cc(C)c(C(=O)Nc2ccc(C)c(C)c2)c(CC(C)(C)C(=O)O)c1`, the inhibition was -5.76% (inactive).

With `CC(NC(=O)COC(=O)/C=C/c1cccc(C(F)(F)F)c1)c1ccccc1` (stereo unspecified), the inhibition was 5.27% (inactive).

Take `O=C1N=C(N2CCN(c3ccccc3)CC2)SC1Cc1ccccc1` (stereo unspecified): the inhibition is 1.7% (inactive).

As to `O=C(Nc1ccccc1)N1CCCC1c1cccs1` (stereo unspecified), the inhibition was -1.63% (inactive).

As to `Cc1ccc2nc(-c3ccc(SCC(=O)O)nc3)[nH]c2c1`, the inhibition was 4.36% (inactive).

Regarding `Cc1nc(NC(=O)CSc2ccc(-c3nc4ccccc4[nH]3)cn2)sc1C`, the inhibition is -0.38% (inactive).

Consider `CC(=O)CSc1ccc(-c2nc3cc(C)c(C)cc3[nH]2)cn1`, for which the inhibition was 11.7% (inactive).

Consider `Cc1cc2nc(-c3ccc(SCC(=O)NC(C)C)nc3)[nH]c2cc1C`, for which the inhibition is 1.74% (inactive).

As for `Cc1ccc2nc(-c3ccc(SCC(=O)Nc4nc(C)cs4)nc3)[nH]c2c1`, the inhibition was 0.98% (inactive).

Take `CCc1nnc(NC(=O)CSc2ccc(-c3nc4ccccc4[nH]3)cn2)s1`: the inhibition was -3.06% (inactive).

`Cc1ncoc1C(=O)N1CCc2c([nH]c3ccccc23)C1C1CCCCC1` (stereo unspecified): the inhibition was 11.8% (inactive).

With `CC(CS(=O)(=O)c1cccc2cccnc12)N1CCCCC1` (stereo unspecified), the inhibition was 2.17% (inactive).

Regarding `CCNc1nc(NCc2ccccc2)nc(SCC(N)=O)n1`, the inhibition is 78.2% (inactive).

Regarding `COc1ccc(NC(=O)Nc2sc(=S)n(C)c2C)cc1`, the inhibition was -3.18% (inactive).

Consider `CCOc1nc(-c2ccc(OC)cc2)ccc1-c1noc(C)n1`, for which the inhibition was 6.32% (inactive).

With `Cc1nn(-c2ccccc2)c(N2CCCC2)c1/C=N/NC(=O)C1CC1`, the inhibition was 1.71% (inactive).

Consider `COC(=O)C1=C(C)NC(=O)CC1c1ccc(F)c(Br)c1` (stereo unspecified), for which the inhibition was 13.5% (inactive).

Take `CCN(c1ccccc1)S(=O)(=O)c1ccc(C(=O)OC(C)C(=O)NCCC2=CCCCC2)cc1` (stereo unspecified): the inhibition is 0.82% (inactive).

Regarding `COc1ccc(C(C(=O)NC2CCCCC2)N(C(=O)c2sc(C)nc2C)c2ccc(OC)cc2)cc1` (stereo unspecified), the inhibition was 78.9% (inactive).

For the compound `COc1ccc(C(C(=O)NC2CCCCC2)N(C(=O)c2ccccn2)c2cccnc2)cc1` (stereo unspecified), the inhibition was -6.78% (inactive).

With `COc1ccc(C(C(=O)NC2CCCCC2)N(C(=O)c2sc(C)nc2C)c2ccccc2)cc1` (stereo unspecified), the inhibition is 1.23% (inactive).

For `COc1ccc(N(C(=O)c2cnccn2)C(C(=O)NC2CCCCC2)c2ccc(O)cc2)cc1` (stereo unspecified), the inhibition is 4.1% (inactive).

For the compound `O=C(O)c1cccc(NC(=O)c2ccc(Cl)c(S(=O)(=O)N3CCCCCC3)c2)c1`, the inhibition is -5.92% (inactive).

Consider `CCOc1ncccc1C(=O)OCc1ccc(C#N)cc1`, for which the inhibition was 4.57% (inactive).

Turning to `Nc1nnc(SCC(=O)Nc2ccccc2)s1`, the inhibition is -3.63% (inactive).

Consider `C=C1C(=O)[C@@]23[C@H](O)C[C@@H]4C(C)(C)CC[C@H](O)[C@]4(C)[C@@H]2C[C@H](O)[C@@H]1[C@H]3O`, for which the inhibition is -0.64% (inactive).

Take `C#CCONC(=O)c1cc(OCC(F)(F)F)ccc1OCC(F)(F)F`: the inhibition is -4.59% (inactive).

For `c1ccc(C(c2ccccc2)c2noc(CN3CCN(CC4CC4)CC3)n2)cc1`, the inhibition is 0.03% (inactive).

As for `O=C(N/N=C/C=C/c1ccccc1)c1cccnc1`, the inhibition is -6.98% (inactive).

Take `Cc1[nH]c(=O)[nH]c(=O)c1S(=O)(=O)N(C)Cc1ccccc1`: the inhibition was -4.39% (inactive).

On to `CSCCC(NC(=O)c1cccc([N+](=O)[O-])c1)c1nc2ccccc2[nH]1` (stereo unspecified), for which the inhibition is 24.1% (inactive).

Consider `CSCC[C@H](NC(=O)c1cc([N+](=O)[O-])ccc1Cl)c1nc2ccccc2[nH]1`, for which the inhibition is 3.89% (inactive).

On to `CCN(CCCNC(=O)C1CCC(=O)N1Cc1ccccc1Cl)c1cccc(C)c1` (stereo unspecified), for which the inhibition was 4.14% (inactive).

With `CCOC(=O)C1=C(C)NC(=O)NC1c1c(C)nn(-c2ccccc2)c1Cl` (stereo unspecified), the inhibition is -11.2% (inactive).

Take `O=Nc1c(O)[nH]c2ccc(Cl)cc12`: the inhibition was -4.64% (inactive).

In the case of `O=C1CCCC(O)=C1C=Nc1cccc(C(F)(F)F)c1`, the inhibition is 8.3% (inactive).

As to `Cc1cc(C)cc(N=Cc2c(O)c3ccccc3oc2=O)c1`, the inhibition is 6.96% (inactive).

On to `Cc1ccccc1N=Cc1cccc(O)c1O`, for which the inhibition is 30.2% (inactive).

As to `COc1cccc(N=CC2=C(O)CCCC2=O)c1`, the inhibition is -8.36% (inactive).

Regarding `O=C1CCCC(O)=C1C=Nc1ccc(O)cc1`, the inhibition is 3.95% (inactive).

Turning to `CCOC(=O)c1c(-c2ccc(OC)cc2)csc1/N=C/C1=C(O)CCCC1=O`, the inhibition is 4.93% (inactive).

For `Cc1cccc(-c2nc(C#N)c(NCC3CCCO3)o2)c1` (stereo unspecified), the inhibition was 8.91% (inactive).

For the compound `CN(C)S(=O)(=O)c1ccc(NC(=S)NC(=O)c2cccs2)cc1`, the inhibition was -8.18% (inactive).

For `CCCc1nnc(NC(=O)CCCN2C(=O)c3ccccc3C2=O)s1`, the inhibition is -6.93% (inactive).

In the case of `COC(=O)CCC(=O)N1CCc2cc(S(=O)(=O)N3CCc4ccccc43)ccc21`, the inhibition was -6.96% (inactive).

With `Cc1c(NC(=O)CSc2nnc(COc3ccccc3)n2-c2ccccc2)c(=O)n(-c2ccccc2)n1C`, the inhibition is -6.74% (inactive).

For `COc1ccc(C2SC[C@@H](C(=O)O)N2C(C)=O)cc1` (stereo partly specified), the inhibition was -5.12% (inactive).

Consider `O=C(CN1CCOCC1)Nc1ncc(Cc2cccc(Cl)c2)s1`, for which the inhibition was 9.73% (inactive).

Take `CC(C)C(=O)Nc1ncc(Cc2cccc(Cl)c2)s1`: the inhibition is 17.7% (inactive).

On to `O=C(CN1CCOCC1)Nc1ncc(Cc2ccccc2Cl)s1`, for which the inhibition is 9.04% (inactive).

Take `CCc1nnc(N2C(=N)SCC2=O)s1`: the inhibition is 10% (inactive).

Regarding `Cc1ccc(-c2csc(N3C(=N)SCC3=O)n2)cc1`, the inhibition was -8.29% (inactive).

Take `N=C1SCC(=O)N1c1nc(-c2ccccc2)cs1`: the inhibition is -8.62% (inactive).

With `CC(C)(C)C(=O)Cn1c(NCCCl)nc2ccccc21`, the inhibition is 0.32% (inactive).

Take `CCc1ccccc1NC(=O)CN(C)C(=O)Cn1cc(C(F)(F)F)cc(Cl)c1=O`: the inhibition was 10% (inactive).

With `CCN(CC(=O)Nc1ccc(NC(C)=O)cc1)C(=O)/C=C/c1cccs1`, the inhibition is -2.91% (inactive).

For the compound `Clc1ccc(CN2CCN(c3ncnc4scc(-c5cccs5)c34)CC2)cc1`, the inhibition is 7.36% (inactive).

Turning to `O=C(Cn1cc2c(n1)CCCC2)NCCCN1CCN(C2CCCCC2)CC1`, the inhibition was -6.49% (inactive).

As to `CC(=O)/C(=C(/O)c1ccccc1)c1nc2ccccc2[nH]1`, the inhibition is 2.45% (inactive).

Consider `O=C(OCc1ccccc1)C1=NNC2C(=O)N(Cc3ccccc3)C(=O)C12` (stereo unspecified), for which the inhibition was 8.28% (inactive).
